What all share (parameters): scale not given: direction of the effect not stated beside the values
Assay [1] deals with Protein translocase subunit SecA (Escherichia coli (strain K12)) (UniProt P10408). The assay can be described thus: Assay to Identify E. coli SecA ATPase Inhibitors. The assay is classed as functional. The settings on record: 30 µM.
In assay [2] the target is T1, Ubiquitin-activating enzyme e1, putative (Leishmania donovani (strain BPK282A1)) (UniProt E9BSI1).
T1 sequence (whole entry): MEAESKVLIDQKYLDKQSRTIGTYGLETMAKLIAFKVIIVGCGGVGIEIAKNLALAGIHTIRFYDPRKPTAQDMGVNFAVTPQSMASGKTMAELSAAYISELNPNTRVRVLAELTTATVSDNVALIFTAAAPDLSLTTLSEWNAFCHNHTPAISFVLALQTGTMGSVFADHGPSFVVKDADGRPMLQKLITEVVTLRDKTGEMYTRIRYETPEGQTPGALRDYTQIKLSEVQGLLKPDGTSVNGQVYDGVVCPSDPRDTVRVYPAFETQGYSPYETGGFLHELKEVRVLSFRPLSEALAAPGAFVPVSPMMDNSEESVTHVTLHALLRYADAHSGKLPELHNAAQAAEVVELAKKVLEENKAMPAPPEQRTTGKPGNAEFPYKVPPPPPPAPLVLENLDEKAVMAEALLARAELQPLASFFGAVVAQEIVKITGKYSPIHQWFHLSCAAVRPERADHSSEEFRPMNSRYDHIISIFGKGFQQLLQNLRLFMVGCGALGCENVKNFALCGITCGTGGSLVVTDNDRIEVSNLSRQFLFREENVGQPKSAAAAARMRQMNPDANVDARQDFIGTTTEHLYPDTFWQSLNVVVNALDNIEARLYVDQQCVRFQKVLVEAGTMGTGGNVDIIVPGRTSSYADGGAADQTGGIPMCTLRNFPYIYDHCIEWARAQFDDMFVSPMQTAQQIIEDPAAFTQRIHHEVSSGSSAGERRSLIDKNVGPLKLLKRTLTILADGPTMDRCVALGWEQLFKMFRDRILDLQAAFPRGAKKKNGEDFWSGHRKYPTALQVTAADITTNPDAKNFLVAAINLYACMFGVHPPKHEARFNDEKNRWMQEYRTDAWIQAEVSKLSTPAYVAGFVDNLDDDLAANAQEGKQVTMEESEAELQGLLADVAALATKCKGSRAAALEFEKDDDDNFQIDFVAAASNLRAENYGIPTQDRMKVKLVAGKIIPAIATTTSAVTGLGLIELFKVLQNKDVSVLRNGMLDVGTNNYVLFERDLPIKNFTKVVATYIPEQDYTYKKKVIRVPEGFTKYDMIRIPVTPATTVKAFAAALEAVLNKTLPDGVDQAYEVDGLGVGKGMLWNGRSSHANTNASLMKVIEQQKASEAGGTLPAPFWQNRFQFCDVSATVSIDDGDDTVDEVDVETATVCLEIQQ
Put plainly: Leishmania donovani Ubiquitin Activating Enzyme (LdE1). The assay is classed as functional. The settings on record: 30 µM.

Assay [3] has as its target AMP-activated protein kinase, AMPK (Homo sapiens) (UniProt P54646+O43741+P54619+Q9UGJ0+Q9Y478+Q13131+Q9UGI9). Put plainly: AMP-dependent Kinase enzyme assay. An in vitro enzyme assay that detects ADP turnover that is directly proportional to AMPK activity. This uses naive AMPK that is activated during the assay with MK-8722. Format: functional. The settings on record: 30 µM.

Assay [4] deals with Sialic acid-binding Ig-like lectin 9 (Homo sapiens) (UniProt Q9Y336). Put plainly: Hs-Siglec9 ALPHAscreen SOP 20170721. Particulars: 10 µM. In general terms: Alpha assays give light when donor and acceptor beads are brought close together.
Sialic acid-binding Ig-like lectin 9 (Homo sapiens), sequence (Q9Y336 whole entry): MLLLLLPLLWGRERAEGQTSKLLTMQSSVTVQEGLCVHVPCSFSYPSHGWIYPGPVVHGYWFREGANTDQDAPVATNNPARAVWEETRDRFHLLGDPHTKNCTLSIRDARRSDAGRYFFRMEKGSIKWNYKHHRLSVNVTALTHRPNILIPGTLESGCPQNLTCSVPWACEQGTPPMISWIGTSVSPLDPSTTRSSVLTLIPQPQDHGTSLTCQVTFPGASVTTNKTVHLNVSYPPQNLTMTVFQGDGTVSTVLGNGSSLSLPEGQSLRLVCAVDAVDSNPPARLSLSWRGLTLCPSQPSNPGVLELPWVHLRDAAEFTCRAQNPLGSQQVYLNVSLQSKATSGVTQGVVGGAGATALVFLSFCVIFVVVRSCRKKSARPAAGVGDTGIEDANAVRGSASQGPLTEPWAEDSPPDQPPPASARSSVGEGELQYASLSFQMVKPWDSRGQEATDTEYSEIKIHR
The next assay relates to Trypanosoma cruzi. Put plainly: Trypanosoma cruzi phosphomannomutase and mannose-1-phosphate guanylyltransferase assay. Format: functional. The settings on record: 10 µM.
Assay [5] concerns the target T2, Arginase-2, mitochondrial (Homo sapiens) (UniProt P78540).
T2 sequence (whole entry): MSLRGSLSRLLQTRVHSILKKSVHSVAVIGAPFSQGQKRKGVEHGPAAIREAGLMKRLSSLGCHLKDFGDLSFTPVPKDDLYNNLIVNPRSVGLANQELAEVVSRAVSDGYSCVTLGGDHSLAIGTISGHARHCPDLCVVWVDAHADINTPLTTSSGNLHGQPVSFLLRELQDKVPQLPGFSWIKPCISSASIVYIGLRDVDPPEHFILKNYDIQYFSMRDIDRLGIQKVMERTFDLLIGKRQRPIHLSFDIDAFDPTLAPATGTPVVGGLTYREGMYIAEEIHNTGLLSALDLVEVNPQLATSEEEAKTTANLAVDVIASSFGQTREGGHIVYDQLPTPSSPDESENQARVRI
Put plainly: in vitro enzyme assay to detect the production of urea directly proportional to the activity of Arginase II. Further: in the data most compounds retested in dose-response had high values. Format: functional. Particulars: 33.3 µM.

The target in assay [6] is T3, Proteasome subunit beta (Trypanosoma cruzi) (UniProt O96673).
T3 sequence (whole entry): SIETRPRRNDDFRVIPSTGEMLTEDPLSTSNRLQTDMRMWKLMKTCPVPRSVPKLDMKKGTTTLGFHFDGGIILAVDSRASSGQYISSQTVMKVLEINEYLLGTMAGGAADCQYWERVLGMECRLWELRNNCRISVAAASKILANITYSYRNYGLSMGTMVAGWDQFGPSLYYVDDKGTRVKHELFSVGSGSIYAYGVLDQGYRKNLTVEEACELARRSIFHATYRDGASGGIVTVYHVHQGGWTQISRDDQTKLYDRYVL
Put plainly: Trypanosoma cruzi proteasome chymotrypsin-like activity (TcProtChymo) assay. Further: in the data most compounds retested in dose-response had high values. Particulars: 9.37 µM. Format: functional.

The species entered for another assay is Homo sapiens. Put plainly: To identify inhibition of the IFN signalling (Jak-Stat) pathway via expression of an eGFP reporter gene under the control of an IFN-stimulated response element (ISRE) containing MxA promoter. Format: functional. The settings on record: 30 µM. (In general: Reporter assays use an easily measured gene product as a stand-in for the process of interest.)

Assay [7] has as its target T4, Tyrosyl-tRNA synthetase, putative (Trypanosoma cruzi (strain CL Brener)) (UniProt Q4DSP6).
T4 sequence (whole entry): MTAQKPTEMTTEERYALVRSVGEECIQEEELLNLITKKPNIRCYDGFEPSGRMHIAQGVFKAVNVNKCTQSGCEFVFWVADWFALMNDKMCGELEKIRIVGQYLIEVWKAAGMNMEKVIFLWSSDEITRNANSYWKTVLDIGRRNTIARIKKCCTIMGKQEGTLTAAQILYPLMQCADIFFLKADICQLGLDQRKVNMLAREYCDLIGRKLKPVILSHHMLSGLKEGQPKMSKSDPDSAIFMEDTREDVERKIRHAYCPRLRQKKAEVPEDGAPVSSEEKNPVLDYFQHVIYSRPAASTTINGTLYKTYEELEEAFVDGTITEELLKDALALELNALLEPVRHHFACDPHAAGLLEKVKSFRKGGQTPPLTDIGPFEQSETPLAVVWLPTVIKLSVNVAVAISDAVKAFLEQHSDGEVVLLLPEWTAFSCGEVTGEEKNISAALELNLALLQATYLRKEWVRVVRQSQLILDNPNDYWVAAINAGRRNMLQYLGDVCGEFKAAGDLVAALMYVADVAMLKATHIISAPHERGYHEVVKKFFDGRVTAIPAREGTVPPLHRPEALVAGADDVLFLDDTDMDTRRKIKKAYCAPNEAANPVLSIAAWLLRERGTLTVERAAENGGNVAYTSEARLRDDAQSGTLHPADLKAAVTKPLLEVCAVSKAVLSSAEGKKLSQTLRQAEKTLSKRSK
The assay can be described thus: Trypanosoma cruzi tyrosyl tRNA synthetase (TcYRS) _High Tyrosine SOP. Further: in the data most compounds retested in dose-response had high values. The assay is classed as functional. The settings on record: 30 µM.

The target of assay [8] is T4, Tyrosyl-tRNA synthetase, putative (Trypanosoma cruzi (strain CL Brener)). Put plainly: Trypanosoma cruzi tyrosyl tRNA synthetase (TcYRS) SOP. Format: functional. The settings on record: 30 µM.
Assay [9] addresses Chromo domain-containing protein 1 (Saccharomyces cerevisiae (strain ATCC 204508 / S288c) (Baker's yeast)) (UniProt P32657). Put plainly: ScCHD-1 Enzyme Inhibition Assay. Further: in the data most compounds retested in dose-response had high values. The assay is classed as functional. The settings on record: 30 µM.

For part of these data: Results with a measured potency or affinity are listed apart.

Data on twelve molecules can be found in ChEMBL document CHEMBL3988442, “University of Dundee, Small-Polar-MMV Screening Library” (2021).

Protein translocase subunit SecA (Escherichia coli (strain K12)), sequence (P10408 whole entry): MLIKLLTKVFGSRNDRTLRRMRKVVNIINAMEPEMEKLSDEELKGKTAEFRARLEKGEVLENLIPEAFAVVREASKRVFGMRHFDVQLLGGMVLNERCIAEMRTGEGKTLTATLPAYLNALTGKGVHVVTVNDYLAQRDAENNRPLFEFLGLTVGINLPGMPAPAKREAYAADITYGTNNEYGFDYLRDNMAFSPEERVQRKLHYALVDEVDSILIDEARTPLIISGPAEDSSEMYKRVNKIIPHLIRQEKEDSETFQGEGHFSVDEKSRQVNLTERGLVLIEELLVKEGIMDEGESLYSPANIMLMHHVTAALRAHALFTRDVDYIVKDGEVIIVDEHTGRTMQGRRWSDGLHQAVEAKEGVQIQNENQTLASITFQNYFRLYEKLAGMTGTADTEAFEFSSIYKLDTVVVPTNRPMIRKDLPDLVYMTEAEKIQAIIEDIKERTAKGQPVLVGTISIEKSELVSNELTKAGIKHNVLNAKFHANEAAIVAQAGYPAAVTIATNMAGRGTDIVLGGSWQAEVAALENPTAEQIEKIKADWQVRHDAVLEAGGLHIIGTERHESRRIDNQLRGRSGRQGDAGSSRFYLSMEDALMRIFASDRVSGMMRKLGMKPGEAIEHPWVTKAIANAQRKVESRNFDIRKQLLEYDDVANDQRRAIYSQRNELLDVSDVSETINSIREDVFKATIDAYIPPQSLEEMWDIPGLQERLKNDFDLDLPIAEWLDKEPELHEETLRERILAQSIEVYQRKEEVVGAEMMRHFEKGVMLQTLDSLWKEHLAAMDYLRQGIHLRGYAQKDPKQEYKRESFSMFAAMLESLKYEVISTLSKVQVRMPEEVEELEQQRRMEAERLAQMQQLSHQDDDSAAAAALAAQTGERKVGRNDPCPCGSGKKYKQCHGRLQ
Chromo domain-containing protein 1 (Saccharomyces cerevisiae (strain ATCC 204508 / S288c) (Baker's yeast)), sequence (P32657 whole entry, the tested form may be a part): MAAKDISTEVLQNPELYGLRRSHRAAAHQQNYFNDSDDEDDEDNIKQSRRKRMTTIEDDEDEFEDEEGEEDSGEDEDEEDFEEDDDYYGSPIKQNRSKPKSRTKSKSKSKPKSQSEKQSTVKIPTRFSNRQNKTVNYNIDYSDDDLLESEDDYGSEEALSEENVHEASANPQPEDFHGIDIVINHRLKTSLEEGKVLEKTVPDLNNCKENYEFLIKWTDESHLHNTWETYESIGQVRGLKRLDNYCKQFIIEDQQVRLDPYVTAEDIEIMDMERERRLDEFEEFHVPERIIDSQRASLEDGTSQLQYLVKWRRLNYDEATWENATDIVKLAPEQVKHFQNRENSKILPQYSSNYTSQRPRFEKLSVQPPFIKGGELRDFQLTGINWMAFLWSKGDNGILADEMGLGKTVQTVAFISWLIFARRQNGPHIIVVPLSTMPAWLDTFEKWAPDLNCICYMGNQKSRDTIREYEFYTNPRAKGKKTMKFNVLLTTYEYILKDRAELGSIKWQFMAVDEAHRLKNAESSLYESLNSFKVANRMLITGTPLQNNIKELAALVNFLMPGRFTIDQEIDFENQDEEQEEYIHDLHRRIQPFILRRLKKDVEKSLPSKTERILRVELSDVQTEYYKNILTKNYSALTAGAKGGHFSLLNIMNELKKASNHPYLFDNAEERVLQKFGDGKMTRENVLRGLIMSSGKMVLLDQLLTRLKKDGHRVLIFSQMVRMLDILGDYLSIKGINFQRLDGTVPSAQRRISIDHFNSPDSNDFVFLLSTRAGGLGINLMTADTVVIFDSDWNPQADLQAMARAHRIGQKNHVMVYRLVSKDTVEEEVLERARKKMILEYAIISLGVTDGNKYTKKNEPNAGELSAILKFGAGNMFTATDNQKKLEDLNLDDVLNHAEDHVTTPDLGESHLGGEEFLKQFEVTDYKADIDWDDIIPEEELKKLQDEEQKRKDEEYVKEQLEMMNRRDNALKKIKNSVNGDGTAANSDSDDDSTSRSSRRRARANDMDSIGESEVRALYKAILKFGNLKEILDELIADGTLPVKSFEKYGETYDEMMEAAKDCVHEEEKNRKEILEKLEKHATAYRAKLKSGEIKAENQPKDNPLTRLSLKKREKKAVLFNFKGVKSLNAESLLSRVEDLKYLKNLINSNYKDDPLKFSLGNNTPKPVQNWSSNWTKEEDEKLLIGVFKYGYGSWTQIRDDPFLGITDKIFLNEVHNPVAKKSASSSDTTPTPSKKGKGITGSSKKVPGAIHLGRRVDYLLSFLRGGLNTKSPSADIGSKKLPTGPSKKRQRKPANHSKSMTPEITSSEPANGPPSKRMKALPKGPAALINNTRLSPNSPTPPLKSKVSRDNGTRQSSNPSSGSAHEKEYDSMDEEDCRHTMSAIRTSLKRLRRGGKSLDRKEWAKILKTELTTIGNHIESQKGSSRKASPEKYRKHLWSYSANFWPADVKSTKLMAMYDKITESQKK

Turning to `O=C(CCCOCc1ccccc1)N1CCCC1c1ccccn1` (configuration not stated), the Percent Effect in [1] was -2.89%; in assay [2], 0%; in [3], -0.0464%; in [4] it was -0.638%; in the assay on Trypanosoma cruzi, 2.55%; in [5], 7.99%. The Percent Effect in [6] is 5%; in the assay listed under Homo sapiens, -30.4%; in assay [7] it was 0.493%; in assay [8], 3.8%; in [9] it was -2.69%.
On to `Cc1ccc(NC2CCN(C(=O)CC3CCCO3)CC2)nn1` (configuration not stated), for which the Percent Effect in assay [1] was -3.13%; in assay [2] it was -5.41%; in [3] it was -10.4%; in assay [4] it was 8.84%; in the assay with Trypanosoma cruzi, -2.17%; in [5], 2%. Besides, the Percent Effect in [6] was 1.8%; in the assay filed under Homo sapiens it was 5.87%; in assay [7], 1.48%; in assay [8], -8.64%; in [9], 0.857%.
On to `CCc1nnc2n1CCN(C(=O)CN(C)Cc1ccccc1)C2`, for which the Percent Effect in assay [1] is -2.83%; in assay [2], 7.89%; in assay [3], -9.27%; in [4], 7.43%; with Trypanosoma cruzi it was 5.88%; in [5], 2.16%. Also, the Percent Effect in assay [6] was 4.32%; in the assay listed under Homo sapiens it was -5.24%; in [7], 4.43%; in assay [8] it was 18.5%; in assay [9], -4.71%.
For the molecule `CCOc1cc(C)nc(N2CCN(C(=O)CC)CC2)n1`, the Percent Effect in assay [1] is -4.4%; in assay [2], 5.41%; in assay [3], 144%; in assay [4] it was 10.3%; in the assay on Trypanosoma cruzi, 0.836%; in assay [5], 0.924%. Moreover, the Percent Effect is -14.4% in assay [6]; 17.8% in the assay listed under Homo sapiens; 6.93% in [7]; 6.1% in assay [8]; 7.75% in [9].
`CCn1c(=O)nc2n1C(=O)N(c1cccc(Cl)c1)C2`: the Percent Effect in assay [1] is -5.8%; in [2], 6.67%; in [3], -1.98%; in [4] it was -4.32%; with Trypanosoma cruzi, -0.786%; in [5] it was 2.29%. The Percent Effect was 13.7% in [6]; -10.2% in the assay filed under Homo sapiens; 8.47% in assay [7]; 15.4% in [8]; -7.77% in [9].
As for `COCc1nc(C(=O)N2CCCCC2Cn2cccn2)cs1` (configuration not stated), the Percent Effect in assay [1] was -1.64%; in assay [2], -7.89%; in [3] it was -1.7%; in assay [4], -2.08%; with Trypanosoma cruzi, 6.82%; in [5], -3.24%. Also, the Percent Effect in assay [6] was -0.761%; in the assay filed under Homo sapiens, -20.6%; in [7], 0.493%; in assay [8], 3.7%; in assay [9] it was 3.28%.
For `CC(=O)N1CCN(C(=O)CCCc2nc(C(C)C)no2)CC1`, the Percent Effect in assay [1] is -1.74%; in assay [2], 15.2%; in [3], 2.62%; in assay [4], -11.8%; in the assay on Trypanosoma cruzi, -10.1%; in assay [5], 4.56%. In addition, the Percent Effect in assay [6] is 8.44%; in the assay filed under Homo sapiens, 37.4%; in [7] it was -0.493%; in assay [8], -1.27%; in [9], -5.47%.
On to `CNC(=O)CSc1cnn(CC(=O)Nc2cccc(Cl)c2C)c(=O)c1Cl`, for which the Percent Effect in [1] was -2.17%; in assay [2] it was 5.48%; in assay [3] it was -0.626%; in assay [4] it was 4.21%; with Trypanosoma cruzi, -4.31%; in assay [5] it was 2.73%. For the same molecule, the Percent Effect amounted to 17.6% in assay [6]; 9.06% in the assay filed under Homo sapiens; 4.3% in [7]; 12.5% in assay [8]; 1.71% in [9].
Take `Cn1ncc2c(=O)[nH]c(CN3CCC(Cc4ccccc4)CC3)nc21`: the Percent Effect was -4.67% in assay [1]; 10.5% in assay [2]; -7.07% in assay [3]; 0.445% in assay [4]; 8.87% in the assay on Trypanosoma cruzi; 3.6% in assay [5]. Further, the Percent Effect in assay [6] is 7.7%; in the assay filed under Homo sapiens, -0.345%; in [7], 9.36%; in assay [8] it was 25.9%; in assay [9], -10.4%.
Consider `CCOCC(O)CN1CCN(C(=O)c2ccnc(N(C)C)c2)CC1` (configuration not stated), for which the Percent Effect was -2.11% in [1]; 2.7% in assay [2]; -5.93% in [3]; 13.5% in [4]; 5.99% in the assay on Trypanosoma cruzi; 1.43% in [5]. The Percent Effect is 0% in assay [6]; -4.49% in the assay filed under Homo sapiens; 1.59% in [7]; 7.32% in assay [8]; -3.55% in assay [9].
As to `Cc1cc(C(=O)N2CCCC2c2nnc3n2CCCCC3)no1` (configuration not stated), the Percent Effect is -2.02% in [1]; 6.94% in assay [2]; -6.41% in [3]; -2.93% in [4]; 0.291% with Trypanosoma cruzi; 2.21% in assay [5]. For the same molecule, the Percent Effect in assay [6] is 21.1%; in the assay listed under Homo sapiens, -18.8%; in assay [7], 6.32%; in assay [8], 12.8%; in [9] it was -5.42%.
As to `COc1cccc(CN2CCCCCC2c2cccc(C)c2)c1O` (configuration not stated), the Percent Effect in assay [1] was -3.46%; in [2], -2.6%; in assay [3], 18.9%; in assay [4], -5.45%; with Trypanosoma cruzi it was -3.25%; in [5], -3.23%. For the same molecule, the Percent Effect in assay [6] is 24%; in the assay listed under Homo sapiens it was 21.6%; in assay [7], -5.29%; in assay [8], -3.85%; in assay [9], -9.17%.
